Gal4-VP16 FLuc: VP16 counterscreen qHTS for inhibitors of ROR gamma transcriptional activity | Drosophila S2 Gal4-VP16 UAS-luciferase, luminescence, 20 h | Potency, µM (doses to about 53.6 µM), most hits filed as inhibitors | 310,000 tested, 3.5% active;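 further: Gal4-VP16 expression switched on by copper sulfate through the metallothionein promoter; nearly all actives have a fitted effect of over 50% in size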
CtBP-E1A blk: qHTS Assay for Inhibitors of the CtBP/E1A Interaction; 340,000 tested, 0.49% active; AID 651724, 2012; activity change, % (no concentration beside the values); AlphaScreen GST-E1A/His-CtBP binding, 1536-well; stronger effect = lower value; in the data active means activity change below about -65%; inconclusive means mostly about -30% to -63%
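Homogeneous bead-based format: GST-tagged E1A captured on glutathione donor beads, His-tagged CtBP on nickel acceptor beads; compounds precede bead addition by 2 h at 37 °C.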
p53 reactivator: qHTS assay for re-activators of p53 using a Luc reporter; H1299 p53-A138V BP100-luciferase reporter, luminescence, 24 h; Potency, µM (titrated, usually from 92.2 µM), hits mostly activators; 320,000 tested, 0.063% active; further: nearly all actives have a fitted effect of over 45% in size
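H1299 (p53-null), stable ts p53-A138V + BP100-Luc; 1000 cells/well, Opti-MEM/10% FBS; cpd 4 pt, 1:5; 24 h, 37 deg C, 5% CO2; detection reagent 10 min RT; luminescence.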
Six1-Eya2 blk: qHTS Assay for Inhibitors of the Six1/Eya2 Interaction. 360,000 tested, 0.56% active. activity change, % (no concentration beside the values). AlphaScreen GST-Six1/His-Eya2 binding, biochemical; stronger effect = lower value. AID 651725, 2012; in the data active means activity change below about -65%; inconclusive means mostly about -30% to -63%
Target sequence (O00167 whole entry, looked up): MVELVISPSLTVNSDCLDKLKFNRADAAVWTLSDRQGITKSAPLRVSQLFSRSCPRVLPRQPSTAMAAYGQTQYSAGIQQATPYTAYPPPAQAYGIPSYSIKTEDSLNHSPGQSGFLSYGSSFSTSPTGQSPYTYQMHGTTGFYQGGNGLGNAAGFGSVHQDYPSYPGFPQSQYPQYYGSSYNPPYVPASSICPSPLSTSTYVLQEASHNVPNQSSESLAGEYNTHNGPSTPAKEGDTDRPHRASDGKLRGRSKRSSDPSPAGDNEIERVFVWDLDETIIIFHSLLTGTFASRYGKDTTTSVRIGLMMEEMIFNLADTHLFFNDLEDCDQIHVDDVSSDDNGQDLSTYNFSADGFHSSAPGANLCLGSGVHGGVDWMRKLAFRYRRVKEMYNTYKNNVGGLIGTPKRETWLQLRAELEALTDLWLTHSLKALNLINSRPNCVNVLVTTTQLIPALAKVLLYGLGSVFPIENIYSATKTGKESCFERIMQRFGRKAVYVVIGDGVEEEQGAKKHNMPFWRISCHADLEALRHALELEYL
Target sequence (Q15475 whole entry, looked up): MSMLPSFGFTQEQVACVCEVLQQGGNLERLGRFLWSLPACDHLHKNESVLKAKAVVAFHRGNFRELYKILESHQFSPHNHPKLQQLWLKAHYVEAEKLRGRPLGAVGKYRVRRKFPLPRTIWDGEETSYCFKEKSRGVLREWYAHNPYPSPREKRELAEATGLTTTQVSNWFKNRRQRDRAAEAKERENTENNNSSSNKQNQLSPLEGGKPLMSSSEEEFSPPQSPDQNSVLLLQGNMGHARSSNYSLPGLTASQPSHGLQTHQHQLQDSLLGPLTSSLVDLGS
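AlphaScreen luminescence read after one hour at 37 °C in darkness. Pin-transferred compounds met GST-Six1 and His-Eya2 protein (5X stock 250 nM/500 nM) plus glutathione donor and Ni-chelate acceptor beads (5X, 50 ug/mL).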
RORgamma inh: qHTS for inhibitors of ROR gamma transcriptional activity | Nuclear receptor ROR-gamma (Mus musculus), P51450 | 310,000 tested, 5.4% active | AID 2551, 2010 | Potency, µM (highest dose often 53.6 µM), usual class: inhibitors | Drosophila S2 Gal4-RORgamma UAS-luciferase reporter, 20 h; further: nearly all actives have a fitted effect of over 60% in size
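ROR gamma transcriptional activity was tracked as Gal4-UAS luciferase output in stably transfected Drosophila Schneider cells, with compound added 1 hr before 700 uM copper sulfate induction and a 20 hr ambient-temperature incubation.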
A number is an active result; . = inactive; ? = inconclusive; / = not tested or not shown. A selection: hits, their analogues and other compounds. The true share with any hit is near 5.4%. Unless noted, the call rests on the fitted dose curve; in most records, active means well fitted curve in the direction sought with a large enough effect; inconclusive means small, poorly fitted or top-dose-only effect, or another doubt; inactive means no such curve, though single readings can be large; an effect the other way counts as inactive or inconclusive.

SMILES	Gal4-VP16 FLuc	CtBP-E1A blk	p53 reactivator	Six1-Eya2 blk	RORgamma inh
COc1ccc(-c2nc3cnc(OC)nc3n(Cc3cccs3)c2=O)cc1	.	/	/	/	.
CN(CC(=O)Nc1ccc(F)cc1)C(=O)c1ccc2ccccc2n1	/	.	.	.	/
O=C(N/N=C\c1ccc[nH]1)c1cncc(Br)c1	5.62µM	/	.	.	2.82µM
COc1ccc(N2C(=O)CC(N3CCCCC3)C2=O)cc1 (configuration not stated)	?	/	.	.	.
COc1cc(/C=C2/CC/C(=C/c3ccc(O)c(OC)c3)C2=O)ccc1O	?	.	.	.	.
Cc1ccc(-c2nc(Nc3ccc(N4CCOCC4)cc3)c3ccccc3n2)cc1	.	.	.	.	.
CC(=O)c1ccc(Nc2ccc(-c3ccccc3F)nn2)cc1	.	.	?	.	.
NS(=O)(=O)c1ccc(NC(=S)NCc2cccs2)cc1	.	/	.	.	.
COc1ccc(OCC(O)Cn2c(=N)n(Cc3ccccc3)c3ccccc32)cc1 (configuration not stated)	.	?	.	?	?
CC1CCCCN1S(=O)(=O)c1ccc(C(=O)Nc2nnc(-c3ccco3)o2)cc1 (configuration not stated)	0.63µM	.	.	.	0.71µM
COC(=O)Nc1ccc(S(=O)(=O)Nc2cccc3ccccc23)cc1	17.8µM	.	.	.	?
COc1ccc(-c2cc(C(F)(F)F)nc(S(=O)(=O)CCCC(=O)Nc3cc(C)on3)n2)cc1OC	?	.	.	.	3.55µM
COCCNC(=S)N(CCc1c(C)[nH]c2ccc(Cl)cc12)Cc1cccs1	?	.	.	.	?
Cc1cnc(SCCc2ccncc2)nc1C	?	/	.	/	13µM
CCn1cc(S(=O)(=O)CC(=O)N2CCc3ccccc32)c2ccccc21	.	.	.	.	?
CCCC(C)NC(=O)c1cccc(Oc2ccccc2)c1 (configuration not stated)	.	.	.	.	35µM
CC(C)(C)c1cc(CCC(=O)N2CCC2)cc(C(C)(C)C)c1O	.	.	.	.	12.6µM
CC(NC(=O)Nc1nnc(C(F)(F)F)s1)(C(F)(F)F)C(F)(F)F	5.6µM	.	.	.	5µM
COc1ccccc1NC(=S)NC(=O)/C=C/c1ccco1	20µM	.	.	.	13µM
CN=c1scc(-c2ccc(F)cc2)n1/N=C/c1ccc(O)c(O)c1	0.79µM	.	.	?	0.11µM
C=CCN(CC=C)C(=O)c1c(OC)cccc1OC	.	.	.	.	.
O=c1c2cc(Cl)ccc2[nH]c(=S)n1Cc1cccs1	4.47µM	.	.	.	2µM
CC(=O)Nc1ccc(-c2ccnc3c2CC(C(=O)NCc2ccccc2)O3)cc1 (configuration not stated)	/	.	/	.	/
Cc1cccc2sc(NNC(=O)c3cc(-c4cccs4)nc4ccccc34)nc12	18µM	.	.	.	0.25µM
N#CCC(=O)Nc1ccc(C(=O)OCC(=O)N2CCN(C(=O)c3ccco3)CC2)cc1	/	.	.	.	/
SMILES	Gal4-VP16 FLuc	CtBP-E1A blk	p53 reactivator	Six1-Eya2 blk	RORgamma inh
COc1ccc(/C=N\NC(=O)c2cccc(Br)c2)c(OC)c1	.	.	.	.	.
Cn1c(SCC(=O)Nc2ncc(C(F)(F)F)cc2Cl)nnc1-c1ccc(Cl)cc1	11µM	.	.	.	10µM
COc1ccccc1-c1cc(C(F)(F)F)nc(S(=O)(=O)CCCC(=O)Nc2cccnc2Cl)n1	8.9µM	.	.	.	4µM
CCc1ccccc1NC(=S)/N=C(\N)Nc1nc(C)c2cc(C)ccc2n1	3.16µM	.	?	.	2.82µM
CN(C)c1ccc(C(=O)N/N=C/c2cc(Br)cc(Br)c2O)cc1	5.62µM	.	.	.	2.82µM
COc1cccc(C=O)c1OCCN1C(=O)c2ccccc2C1=O	.	.	/	.	.
Cc1cc2sc3nc(=O)n(-c4ccccc4)c(=O)n3c2cc1C	.	.	?	.	.
Cc1ccc(S(=O)(=O)Cc2cc(F)c([N+](=O)[O-])cc2[N+](=O)[O-])cc1	6.3µM	.	.	.	.
COc1cc(=O)n(C)c2c(OC[C@@H](O)C(C)(C)O)cccc12	.	/	/	/	.
O=C(O)c1ccc(Nc2cc(Cl)c3nonc3c2[N+](=O)[O-])cc1	.	.	.	?	12.6µM
Cc1cc(Cl)nc(-n2nc(C)cc2C)n1	12.6µM	.	.	.	3.55µM
COCCn1c(=O)c(-c2ccc(F)cc2)nc2cnc(Nc3cccc(OC)c3)nc21	.	/	/	/	.
O=C(CCn1cnc(-c2ccccc2)c1-c1ccccc1)N/N=C/c1ccc(O)cc1	.	.	.	.	.
COc1ccc(C2CC(c3ccc(Cl)cc3Cl)Nc3nc(N)nn32)cc1 (configuration not stated)	4.47µM	.	.	.	5.62µM
CCOC(=O)N1CCN(C(=O)c2ccc3c(=O)n(Cc4ccc(OC)cc4)c(=S)[nH]c3c2)CC1	?	.	.	.	.
CN1c2ccccc2-c2nc3ccccc3n2C1c1ccccn1 (configuration not stated)	?	.	.	.	3.98µM
CC1CC1C(=O)Nc1nc(-c2ccccc2)cs1 (configuration not stated)	.	.	.	.	.
O=C(NC(=S)NCc1cccnc1)c1cc(Br)ccc1Cl	?	.	.	.	22.4µM
C/C(=N\NC(=O)c1ccoc1C)c1ccc(Br)s1	11.2µM	.	.	.	6.31µM
Cc1ccc(CNC(=O)C2(CC(C)C)C=CCN2C(=O)c2ccccc2)o1 (configuration not stated)	.	/	/	/	.
O=C(Nc1cccnc1)c1ccc(Cl)c(S(=O)(=O)N2CCCCC2)c1	.	.	.	.	?
COc1cccc(/C=N/NC(=O)C(=O)NCc2ccco2)c1OC	.	.	.	.	.
COc1ccc(N2CCC(CNC(=S)Nc3c(C)cc(C)cc3C)C2)cc1 (configuration not stated)	7.1µM	.	.	?	1.4µM
O=C(NNC(=O)c1ccc2ccccc2c1)c1cccc(Br)c1	/	.	/	.	/
Cc1nnc(NC(=O)c2ccc(S(=O)(=O)N3CC(C)CC(C)C3)cc2)o1 (configuration not stated)	1.4µM	.	.	.	1.4µM
SMILES	Gal4-VP16 FLuc	CtBP-E1A blk	p53 reactivator	Six1-Eya2 blk	RORgamma inh
COc1ccc(NC(=O)/C(Cl)=C(/Cl)S(=O)Cc2ccccc2Cl)cn1 (configuration not stated)	4.5µM	.	.	.	1µM
O=C(/C=C/c1c[nH]c2ccccc12)c1cccc2ccccc12	?	.	?	.	5µM
C#C[C@]1(O)CCC2C3CCC4=Cc5oncc5C[C@@]4(C)C3CC[C@@]21C (some centres not stated)	.	/	/	/	.
COCCNC(=O)/C(C#N)=C/c1c(N2CCN(c3ccc(OC)cc3)CC2)nc2c(C)cccn2c1=O	.	.	.	.	.
COc1ccc(Br)cc1/C=C/C(=O)c1ccc(NC(C)=O)cc1	10µM	.	.	.	5.01µM
C=CCc1c(C)[nH]c2c(OC)cccc2c1=S	?	.	.	.	11.2µM

Assay outcomes deposited in PubChem BioAssay by National Center for Advancing Translational Sciences (NCATS).
